# DAX1 inh-1 = DAX1 (NR0B1) inhibitors, primary screen, cell-based, HEK293, Gal4-DAX1, luciferase luminescence. HEK293 Gal4-DAX1 luciferase reporter. inhibition, % at 6.75 µM. actives 0.99% (n = 340,000);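 active = inhibition above the mean over all tested compounds plus 3 SD, cut at about 4.2% in these data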;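 note: 0% = DAX1-transfected cells with DMSO and 100% = empty-vector control cells with DMSO; inhibition shows as a rise in luminescence from relieved DAX1 repression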
# Target sequence (P51843 207-470 limits assumed): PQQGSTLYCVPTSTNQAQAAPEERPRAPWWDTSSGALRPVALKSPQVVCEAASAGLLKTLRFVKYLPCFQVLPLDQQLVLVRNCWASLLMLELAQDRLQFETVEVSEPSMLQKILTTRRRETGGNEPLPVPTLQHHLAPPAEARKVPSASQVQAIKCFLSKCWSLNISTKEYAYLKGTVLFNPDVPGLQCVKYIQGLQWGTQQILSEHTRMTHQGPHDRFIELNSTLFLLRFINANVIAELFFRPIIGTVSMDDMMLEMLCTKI
# DAX1 inh-2 = DAX1 (NR0B1) inhibitors on StAR promoter, primary screen, cell-based, luminescence, SF-1 (NR5A1), full-length DAX-1. HEK293T StAR-luciferase reporter, SF-1/DAX-1 repression relief. inhibition, % at 6.8 µM. actives 1.1% (n = 370,000). AID 652010, 2013;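 active = inhibition above the mean over all tested compounds plus 3 SD, cut at about 3.6% in these data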;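 note: 0% = DAX-1 cells with DMSO and 100% = cells lacking DAX-1 with DMSO; higher inhibition means more luminescence from relief of DAX-1 repression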
# ssDAF-12 act = S. stercoralis DAF-12 nuclear receptor activators, primary screen, cell-based, luminescence, HEK293, GRIP1 co-expression, lit1-tk-luc; activation, % at 6.8 µM; actives 1% (n = 370,000); AID 652126, 2013; HEK293 ssDAF-12/GRIP1 lit1-tk-luc reporter; % of 3 µM dafachronic acid response; Nuclear hormone receptor DAF-12 (Strongyloides stercoralis);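 active = activation above the mean over all tested compounds plus 3 SD, cut at about 0.9% in these data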;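 note: 0% = DMSO-only wells and 100% = 3 µM delta7-dafachronic acid wells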
# hcDAF-12 act = H. contortus DAF-12 nuclear receptor activators, primary screen, cell-based, luminescence, HEK293, lit1-tk-luc reporter. HEK293 hcDAF-12 lit1-tk-luc reporter; 0% DMSO, 100% Δ7-dafachronic acid. activation, % at 6.8 µM. actives 1.4% (n = 370,000). AID 652067, 2013;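 active = activation above the mean of all tested compounds plus 3 SD, cut at about 5.5% in these data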;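 note: 100% = response to 3 µM Δ7-dafachronic acid high control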
# SMARCA2 activ = SMARCA2 (BRM) function activators, primary screen, cell-based, luminescence, high throughput | AID 652017, 2013 | actives 1% (n = 370,000) | activation, % at 9.1 µM | MG213 cells, MMTV-luciferase reporter, dexamethasone, overnight; in the data active = activation above about 7.8%;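 note: 0% = vehicle wells and 100% = reference activator wells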
# hgDAF12 agonist = H. glycines DAF-12 receptor agonists, primary screen, cell-based, luminescence, HEK293, GAL4 fusion, UAS-luciferase; HEK293 GAL4-hgDAF12 UAS-luciferase reporter, agonist luminescence; normalized to butyrate control; activation, % at 6.8 µM; AID 687014, 2013; actives 1.8% (n = 370,000); Nuclear hormone receptor DAF-12 (Heterodera glycines), GAL4 fusion;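 active = activation above a cutoff set at the mean of all screened compounds plus 3 SD, cut at about 10% in these data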;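 note: 0% = DMSO wells and 100% = sodium butyrate wells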
# * marks the source's active call; other numbers are inactive results; nt = no result shown. Shown are actives, neighbours in structure and some others; about 4.8% of the full set was active somewhere.
SMILES,DAX1 inh-1,DAX1 inh-2,ssDAF-12 act,hcDAF-12 act,SMARCA2 activ,hgDAF12 agonist
CN(C)c1nc(N/N=C/c2c[nH]c3ccccc23)nc(N2CCOCC2)n1,3,0,1.2*,3,-5,-1
Cc1oc2c(C)c(O)ccc2c(=O)c1-c1nncn1-c1ccccc1,7.1*,0,-1,2,1,5
Cc1ccc2nc(-c3ccccc3)c(CN3CCOCC3)n2c1,2,1,-1,-1,3,11*
C/C(=N/NC(=O)C1CCCN1C(=O)c1ccc([N+](=O)[O-])cc1)c1ccc(Br)cc1 (configuration not stated),0,-1,-1,0,0,5
CCOC(=O)c1cc(C#N)c(SCC(N)=O)[nH]c1=O,4.5*,0,-2,1,-3,2
CC(/C=C1\SC(=S)N(CCCC(=O)Nc2ccc(C(=O)O)cc2)C1=O)=C\c1ccccc1,0,1,-1,-1,1,0
CCc1nn(C(CC)C(=O)NCc2cccs2)c(=O)c2cc3occc3n12 (configuration not stated),1,0,-1,-2,-4,-4
CS(=O)(=O)N(CC(=O)Nc1ccccc1-c1ccccc1)c1ccccc1,0,0,-1,0,-5,-1
Cn1c(COc2ccc([N+](=O)[O-])cc2)nnc1SCC(=O)NCC1CCCO1 (configuration not stated),-1,0,1.0*,-2,-4,0
C(#CSCc1ccccc1)SCc1ccccc1,4.3*,0,0,1,0,0
CN(C)CCn1c2c(c(SCC(=O)N3CCc4ccccc43)nc1=O)CCCC2,-1,-1,1,1,0,-1
O=C(N/N=C/c1c[nH]c2ccccc12)c1ccc([N+](=O)[O-])cc1Cl,2,nt,nt,nt,nt,nt
COc1ccc2cc(C(=O)N3CCN(c4cccc(C)c4C)CC3)[nH]c2c1,0,1,1,4,-3,1
O=C(Nc1nnc(SCC(=O)N2CCCc3ccccc32)s1)c1cccc2ccccc12,1,1,-1,-2,-3,5
Nc1c(-c2ccccc2)cnn1-c1ccc(C(=O)O)cc1,0,2,0,3,3,12*
O=C(NCC1(N2CCCCC2)CCCCC1)c1ccc(S(=O)(=O)N2CCCC2)cc1,3,3,-2,0,3,2
Cn1nccc1C(=O)N1CCc2c([nH]c3ccccc23)C1c1ccc(F)cc1 (configuration not stated),0,0,1.0*,1,-2,1
CCOCCCn1c(=NC(=O)c2ccco2)c(C(=O)OCC)cc2c(=O)n3cccc(C)c3nc21,0,0,0,-1,7.8*,5
O=C(N/N=C/c1cccnc1)c1ccc2c(c1)OCCO2,1,1,-1,2,4,11*
CCSc1nnc(NC(=O)C2CC2c2ccccc2)s1 (configuration not stated),12*,0,-1,-2,-2,-3
CN1C(=O)C(O)(c2nnc(-c3ccccc3)o2)c2ccccc21 (configuration not stated),3,1,1.1*,-1,2,8
COc1cccc(CN2CC(C(=O)N3CCCC3)CCC2=O)c1 (configuration not stated),2,0,-1,2,-1,0
COc1ccc(C(=O)Nc2ccc3cn[nH]c3c2)c(OC)c1,2,1,0.9*,1,-1,-2
CSc1sc(C(=O)NNC(C)=O)c2c1C1(CCC2)SCCS1,-2,0,-1,-2,2,-3
COCCn1c(SCC(=O)N2CC(=O)Nc3ccccc32)nc2ccccc2c1=O,-1,0,-1,0,0,1
SMILES,DAX1 inh-1,DAX1 inh-2,ssDAF-12 act,hcDAF-12 act,SMARCA2 activ,hgDAF12 agonist
CCn1cc(C(=O)OCC(=O)Nc2c(C)n(C)n(-c3ccccc3)c2=O)c(=O)c2ccc(C)nc21,1,nt,nt,nt,nt,nt
Cc1ccsc1/C=N/Nc1ncnc2nc[nH]c12,4.6*,3,-1,2,5,3
O=C(NCC1CCCO1)/C(=C/c1ccccc1)NC(=O)c1ccccc1 (configuration not stated),-2,0,-1,0,-3,4
CC(C)C[C@H]1CNC(=O)C(=O)N1CC1CCN(CC2CCC(C(C)(C)C)CC2)CC1 (some centres not stated),-1,4.1*,-1,0,-5,2
Cc1cccc(NS(=O)(=O)c2cccc(C(=O)NCC3(N4CCOCC4)CCCCC3)c2)c1,0,-2,-1,-2,-3,-2
COc1ccc(CC(N)c2csc(Nc3cc(NCCCO)ncn3)n2)cc1 (configuration not stated),nt,-1,-1,1,7,-2
Cc1ccc(N/C=C(\C2OC(=O)c3ccccc32)[N+](=O)[O-])c(C)c1 (configuration not stated),nt,0,-1,-1,7,-2
CC(C)NC(=O)/C(C#N)=C/c1ccc(N(C)C)o1,5.0*,0,-2,-1,0,3
CC(=O)C1=C(O)C(=O)OC1c1ccc(Cl)cc1 (configuration not stated),4.4*,0,0,-1,4,1
COc1ccccc1Cc1c(-c2cccc(Br)c2)nc2ccc(Cl)cn12,nt,3,-1,-1,2,8
CC1Cn2c(nc3sc4c(c3c2=O)CCC4)N1CCO (configuration not stated),1,0,-1,-3,0,3
Clc1ccc(-c2cn(-c3nc4ccccc4s3)nn2)cc1,nt,1,0,5.7*,-3,2
COc1ccc(S(=O)(=O)Nc2cccc(-c3ccc4nncn4n3)c2)cc1F,-3,-1,-2,-3,-1,0
CCOc1ccc(C(=O)/C=C/c2ccc(SC)cc2)cc1,0,-1,-2,-1,-1,-3
O=C(NCCc1ccccc1)c1ccccc1NC(=O)C1CCCO1 (configuration not stated),1,4.3*,0,5.6*,6,11*
Cc1[nH]nc(SCC(=O)N2CCCCCC2)c1[N+](=O)[O-],1,1,-1,1,-3,1
Cc1cc(C(=O)CSc2nnnn2C)c(C)n1Cc1ccco1,2,1,0,3,4,12*
CC(=Cc1ccccc1)C=C1SC(=S)N(CCCC(=O)Nc2ccc(C(=O)O)cc2)C1=O,nt,4.2*,-2,0,-1,2

# Screens deposited in PubChem BioAssay by The Scripps Research Institute Molecular Screening Center.
